Experiment [1] can be described thus: qHTS assay to identify small molecule antagonists of the estrogen receptor alpha (ER-alpha) signaling pathway using the BG1 cell line in the presence of 0.1 nM 17-beta-estradiol - cell viability counter screen (AID 1259241). Also: nearly all actives have a fitted effect of over 40% in size. Also: potency is read from the fitted curve at half-maximal effect. In outline:
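Cytotoxicity counter-screen: live-cell protease activity measured by fluorescence (30 min reagent step) in the same wells. Cells were VM7Luc4E2 with endogenous ER-alpha and ERE-driven luciferase, treated 22 hr at 37C alongside 0.1 nM 17beta-estradiol final.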
In general terms: In qHTS, concentration-response curves come from the screen itself.

Experiment [2] is described as follows: qHTS assay to identify small molecule antagonists of the androgen receptor (AR) signaling pathway using the MDA cell line in the presence of 0.5 nM R1881 - cell viability counter screen (AID 1259242). Also: nearly all actives have a fitted effect of over 45% in size. Also: potency is read from the fitted curve at half-maximal effect. In outline: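 MDA-kb2 cells (MMTV-luciferase, AR/GR responsive) were treated with compounds plus 0.5 nM R1881 (final) for 16 hr at 37C, 0% CO2. Viability was then read in the same wells as live-cell protease fluorescence (CellTiter-Fluor, 30 min).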

The target of experiment [3] is Androgen receptor (Homo sapiens) (UniProt P10275). Put plainly: qHTS assay to identify small molecule antagonists of the androgen receptor (AR) signaling pathway using the MDA cell line in the presence of 0.5 nM R1881 (AID 1259243). Also: nearly all actives have a fitted effect of over 50% in size. Also: potency is read from the fitted curve at half-maximal effect. In outline:
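MDA-kb2 cells (MMTV-luciferase, responsive to AR and GR) at 3,000/well, rested 5 h at 37C, 0% CO2, then given compounds plus 0.5 nM R1881 (final) for 16 hr. Luciferase read with ONE-Glo after 30 min at room temperature.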

Experiment [4] deals with Estrogen receptor (Homo sapiens) (UniProt P03372). Put plainly: qHTS assay to identify small molecule antagonists of the estrogen receptor alpha (ER-alpha) signaling pathway using the BG1 cell line in the presence of 0.1 nM 17-beta-estradiol (AID 1259244). Also: nearly all actives have a fitted effect of over 50% in size. The gist of the method:
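VM7Luc4E2 cells (endogenous full-length ER-alpha, 4×ERE-luciferase), kept 5 days in phenol red-free, charcoal-stripped FBS medium; 4,000 cells/well. Compounds added with 0.1 nM (final) 17beta-estradiol, 22 hr at 37C; luminescence read with ONE-Glo after 30 min.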

A short description of experiment [5]: qHTS assay to identify small molecule HDAC inhibitors (AID 1259364). Also: nearly all actives have a fitted effect of over 45% in size. Also: potency is read from the fitted curve at half-maximal effect. As to activity change, negative = inhibition: top concentration of the series differs between compounds. In outline: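 Wild-type HCT-116 cells, plated overnight at 37 C, exposed to compounds 2 hr at 37 C; luminogenic HDAC-Glo substrate then added 30 min at room temperature. Luminescence reports relative endogenous class I/II HDAC activity.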
Experiment [6] is described as follows: qHTS assay to identify small molecule HDAC inhibitors - cell viability counter screen (AID 1259365). Also: series mostly up to about 92 µM; nearly all actives have a fitted effect of over 50% in size. In outline: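 CellTiter-Glo luminescence (30 min, room temperature) reported viability after a 2 h compound exposure at 37 C. Cells: wild-type HCT-116, 1,500 per well, seeded the night before.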
Experiment [7] can be described thus: qHTS assay to identify small molecule agonists of the sonic hedgehog signaling (Shh) pathway - cell viability counter screen (AID 1259366). Also: nearly all actives have a fitted effect of over 50% in size. The gist of the method: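 Cytotoxicity counter screen: CellTiter-Fluor reagent added after 23 h compound exposure, then 1 h at 37C and fluorescence read. Cells were 3T3 Gli1-Luc, seeded 2,000 per well and dosed 4 h post-plating.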

The nature of experiment [8]: qHTS assay to identify small molecule antagonists of the sonic hedgehog signaling (Shh) pathway - cell viability counter screen (AID 1259367). Also: nearly all actives have a fitted effect of over 55% in size. In outline:
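Seed 3T3 Gli1-Luc cells at 2,000 per well; incubate 4 hr; add compound in DMSO, then conditioned medium; incubate at 37C with 5% CO2; add CellTiter-Fluor after 23 hr; read fluorescence 1 hr later.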

Experiment [9] is described as follows: qHTS assay to identify small molecule agonists of the sonic hedgehog signaling (Shh) pathway (AID 1259368; calls by dose curve;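 also: NIH/3T3-derived 3T3Gli1-Luc cells carrying a stable Gli1-driven firefly luciferase reporter; series mostly up to about 92 µM; nearly all actives have a fitted effect of over 15% in size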). The gist of the method:
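NIH/3T3-derived 3T3Gli1-Luc cells with stably integrated Gli1-driven firefly luciferase, 2,000 cells/well, compounds added after 4 hr. Incubated 24 hr at 37C, 5% CO2; luminescence read after 30 min with luciferase reagent at room temperature.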

A short description of experiment [10]: qHTS assay to identify small molecule phospholipidosis (PLD) inducers (AID 1259344; active = well fitted curve in the direction sought with a large enough effect; an effect the other way counts as inactive or inconclusive; also: potency is read from the fitted curve at half-maximal effect). The gist of the method:
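Quantitative HTS in HepG2: compound plus LipidTOX Red dye for 24 h, paraformaldehyde fixation with Hoechst 33342, widefield high-content imaging; amiodarone as positive and DMSO as negative control.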

A number with no mark means an inactive call. Records with an inconclusive call do not appear. Active and inactive are the calls of the source. Unless noted, calls follow the shape of the dose curve; as a rule, active = well fitted curve in the direction sought with a large enough effect in the repeat runs; inconclusive = weak or mixed curves; inactive = no such curve, though single readings can be large; an effect the other way counts as inactive or inconclusive.
% is scaled to controls: 0 for no effect and ±100 for the full control effect.

Androgen receptor (Homo sapiens), sequence (P10275 whole entry, looked up): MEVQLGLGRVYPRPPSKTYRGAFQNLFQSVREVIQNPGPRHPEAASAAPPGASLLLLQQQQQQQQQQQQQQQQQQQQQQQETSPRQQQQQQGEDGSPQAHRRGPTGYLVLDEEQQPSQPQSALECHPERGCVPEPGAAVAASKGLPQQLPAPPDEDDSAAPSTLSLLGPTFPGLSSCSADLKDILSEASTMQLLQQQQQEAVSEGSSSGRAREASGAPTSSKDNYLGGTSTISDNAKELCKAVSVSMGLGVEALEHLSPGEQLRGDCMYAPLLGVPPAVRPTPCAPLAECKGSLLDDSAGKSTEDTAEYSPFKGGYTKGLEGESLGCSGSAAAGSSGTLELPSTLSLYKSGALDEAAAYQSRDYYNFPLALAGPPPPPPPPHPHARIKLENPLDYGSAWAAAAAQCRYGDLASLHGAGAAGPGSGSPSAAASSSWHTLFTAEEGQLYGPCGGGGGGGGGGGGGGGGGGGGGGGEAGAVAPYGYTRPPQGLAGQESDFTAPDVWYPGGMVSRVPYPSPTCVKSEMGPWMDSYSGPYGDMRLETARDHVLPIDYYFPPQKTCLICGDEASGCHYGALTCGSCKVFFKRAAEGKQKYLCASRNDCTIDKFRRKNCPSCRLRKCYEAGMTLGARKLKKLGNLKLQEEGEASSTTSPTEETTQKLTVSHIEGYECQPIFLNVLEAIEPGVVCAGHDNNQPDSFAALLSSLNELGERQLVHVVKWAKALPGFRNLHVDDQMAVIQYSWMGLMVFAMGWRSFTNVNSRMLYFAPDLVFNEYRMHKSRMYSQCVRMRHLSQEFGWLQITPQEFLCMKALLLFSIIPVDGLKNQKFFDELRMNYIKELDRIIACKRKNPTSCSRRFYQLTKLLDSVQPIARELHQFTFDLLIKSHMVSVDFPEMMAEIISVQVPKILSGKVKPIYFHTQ
Estrogen receptor (Homo sapiens), sequence (P03372 whole entry, looked up): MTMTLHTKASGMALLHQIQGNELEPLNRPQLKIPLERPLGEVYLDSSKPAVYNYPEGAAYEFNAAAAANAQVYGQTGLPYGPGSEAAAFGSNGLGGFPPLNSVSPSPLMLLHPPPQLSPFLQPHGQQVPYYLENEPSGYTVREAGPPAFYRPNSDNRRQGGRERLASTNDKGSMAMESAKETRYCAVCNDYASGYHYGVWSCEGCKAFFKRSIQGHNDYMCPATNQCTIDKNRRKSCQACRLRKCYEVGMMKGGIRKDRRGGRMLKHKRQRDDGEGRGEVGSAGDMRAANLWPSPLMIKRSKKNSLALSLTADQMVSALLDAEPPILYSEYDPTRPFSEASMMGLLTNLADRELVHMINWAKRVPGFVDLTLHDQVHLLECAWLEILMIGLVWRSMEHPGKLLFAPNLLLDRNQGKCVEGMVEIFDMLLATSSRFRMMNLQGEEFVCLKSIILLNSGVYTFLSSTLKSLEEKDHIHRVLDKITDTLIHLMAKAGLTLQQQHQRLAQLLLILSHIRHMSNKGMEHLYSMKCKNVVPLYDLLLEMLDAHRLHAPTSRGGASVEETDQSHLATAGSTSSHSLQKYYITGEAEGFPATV

In the case of `CN(C)CCN(Cc1ccsc1)c1ccccn1`, the Potency entry in [1], in experiment [2], in [3], in [4], in experiment [5] and in [6] was “inactive” throughout. The Potency entry in experiment [7] and in experiment [8] was “inactive” throughout. In addition, the molecule was classed as inactive in experiment [9].
On to `CCCCCCCCCc1ccc(OCCOCCO)cc1`, for which the Potency is 8.1 µM (active) in experiment [1], 5.74 µM (active) in experiment [2] and 2.28 µM (active) in experiment [3]. Moreover, the Potency result in experiment [10], in experiment [5] and in experiment [6] was “inactive” in each case. Besides, the molecule was classed as inactive in experiment [9].
With `CC(C)CC(=O)C1C(=O)c2ccccc2C1=O`, the Potency result in experiment [1], in experiment [2], in experiment [6], in experiment [7] and in [8] was “inactive” each time. Besides, the Potency in [3] is 48.6 µM (active). Also, the molecule was called inactive in experiment [9].
Regarding `O=C(O)C1(C(=O)Nc2ccc(Cl)cc2Cl)CC1`, the Potency result in experiment [1], in [2], in experiment [3], in experiment [4], in [6] and in experiment [7] was “inactive” throughout. Besides, the Potency entry in experiment [8] was “inactive”. In addition, the Potency in [5] is 13.7 µM (active). Besides, the result in experiment [9] was inactive.
Consider `CC(=O)NO`, for which the Potency result in experiment [1], in experiment [2], in experiment [3], in experiment [10], in experiment [5] and in experiment [6] was “inactive” each time. Moreover, the Potency entry in experiment [7] and in experiment [8] was “inactive” in each case. In addition, in [9], the molecule was called inactive.
Take `Nc1cccc([N+](=O)[O-])c1`: the Potency entry in [1], in experiment [2], in experiment [3], in [4], in experiment [5] and in experiment [6] was “inactive” each time. In addition, the Potency result in experiment [8] was “inactive”. Moreover, the call in experiment [9] was inactive.
Take `Cc1[nH]c(C)c(Cl)c(=O)c1Cl`: the activity change, negative = cytotoxicity was -5.47% [at 19 µM] in [1] and 8.49% [at 19 µM] in experiment [6]. The viability change, negative = cytotoxic in experiment [2] is 1.2% [at 19 µM]; in experiment [7] it was 6.9% [at 19 µM]; in experiment [8], 1.87% [at 19 µM]. Moreover, the Potency entry in [4] and in experiment [10] was “inactive” throughout. Further, the activity change, negative = inhibition in experiment [5] was 7.15% [at 19 µM]. The activity change in experiment [9] is -0.115% [at 18.9 µM].
As to `Cc1cc(N)c2cc(NC(=O)Nc3ccc4nc(C)cc(N)c4c3)ccc2n1`, the Potency result in [1], in experiment [2], in experiment [3], in experiment [5] and in [6] was “inactive” in each case. Besides, the outcome in [9] was inactive.
Turning to `OC[C@H]1O[C@@H](OCCc2ccc(O)cc2)[C@H](O)[C@@H](O)[C@@H]1O`, the Potency entry in experiment [1], in experiment [2], in [4], in [10], in [5] and in experiment [6] was “inactive” throughout. Also, the Potency result in [7] and in experiment [8] was “inactive” in each case. Moreover, the call in experiment [9] was inactive.
For `O=C(O)CNCC(=O)O`, the activity change, negative = cytotoxicity is 0.833% [at 8.39 µM] in [1] and -5.53% [at 8.39 µM] in experiment [6]. Also, the figures for the viability change, negative = cytotoxic in experiment [2], in experiment [7] and in experiment [8] were -0.633% [at 8.39 µM], 1.7% [at 8.39 µM] and 3.32% [at 8.39 µM], respectively. For the same molecule, the activity, negative = inhibition in experiment [3] was -3.67% [at 8.39 µM]. The activity change, negative = inhibition in [4] is -6.61% [at 8.39 µM]; in experiment [5], 10.7% [at 8.39 µM]. Besides, the activity change in experiment [9] is 0.375% [at 8.39 µM].
As for `O[C@@H](COc1cccc2ncccc12)CN1CCN(C2c3ccccc3[C@@H]3[C@H](c4ccccc42)C3(F)F)CC1` (some centres not stated), the Potency entry in [1], in [2], in experiment [4], in [5] and in [6] was “inactive” each time. Moreover, the Potency in experiment [3] is 13.3 µM (active). The result in [9] was inactive.
`N=c1ccn2c(n1)O[C@H]1[C@H](O)[C@@H](CO)O[C@H]12`: the Potency entry in experiment [1], in experiment [2], in experiment [4], in experiment [10], in [5] and in experiment [6] was “inactive” in each case. In addition, the Potency result in experiment [7] and in experiment [8] was “inactive” throughout. In [9], the result was inactive.
As to `C#CCN(C)CCCOc1ccc(Cl)cc1Cl`, the Potency entry in experiment [1], in experiment [2], in [4], in experiment [10], in experiment [5] and in experiment [6] was “inactive” throughout. Also, the Potency entry in experiment [7] and in [8] was “inactive” each time. The molecule was called inactive in [9].
Take `C[N+](C)(C)CCOC(=O)CCC(=O)OCC[N+](C)(C)C`: the Potency result in experiment [1], in [2], in experiment [4], in experiment [10], in experiment [5] and in [6] was “inactive” throughout. In addition, the Potency entry in experiment [8] was “inactive”. In experiment [9], the outcome was inactive.
Regarding `Nc1c(CC(=O)O)cccc1C(=O)c1ccc(Br)cc1`, the Potency result in experiment [1], in experiment [2], in [4], in [10], in experiment [5] and in experiment [6] was “inactive” each time. The Potency entry in experiment [8] was “inactive”. Further, the outcome in experiment [9] was inactive.
For the molecule `C#Cc1cccc(Nc2ncnc3cc(OCCOC)c(OCCOC)cc23)c1`, the Potency entry in experiment [1], in [2], in experiment [4], in [5] and in experiment [6] was “inactive” each time. For the same molecule, in experiment [10], the Potency is 10 µM (active). Besides, the outcome in [9] was inactive.
Regarding `C[C@H]1C[C@H]2[C@@H]3CCC4=CC(=O)C=C[C@]4(C)[C@@]3(Cl)[C@@H](O)C[C@]2(C)[C@@]1(O)C(=O)CO`, the Potency result in experiment [1], in experiment [2], in experiment [4], in experiment [10], in experiment [5] and in experiment [6] was “inactive” in each case. Besides, the Potency result in [8] is “inactive”. The call in [9] was inactive.
In the case of `CCN(CC)CCNC(=O)c1cc(Br)c(N)cc1OC`, the Potency entry in experiment [1], in experiment [2], in experiment [4], in experiment [10], in [5] and in experiment [6] was “inactive” in each case. Besides, the Potency result in experiment [8] was “inactive”. Further, the result in experiment [9] was inactive.
For the molecule `CN1C[C@H]2c3ccccc3Oc3ccc(Cl)cc3[C@@H]2C1`, the Potency result in [1], in experiment [2], in [4] and in experiment [5] was “inactive” each time. Besides, the PLD induction in experiment [10] was 1.39% [at 7.66 µM]. In experiment [9], the molecule was called inactive.
As for `CN1CCC(N(Cc2cccs2)c2ccccc2)CC1`, the Potency result in experiment [1], in experiment [2], in [4], in experiment [5], in experiment [6] and in [7] was “inactive” in each case. For the same molecule, the PLD induction in experiment [10] is -4.03% [at 7.66 µM]. Also, in [9], the result was inactive.
As to `CCC(=O)O[C@]1(C(=O)CCl)[C@@H](C)C[C@H]2[C@@H]3CCC4=CC(=O)C=C[C@]4(C)[C@@]3(F)[C@@H](O)C[C@@]21C`, the Potency entry in experiment [1], in experiment [2], in experiment [4], in experiment [10], in experiment [5] and in experiment [6] was “inactive” in each case. The Potency entry in [8] was “inactive”. In addition, the result in experiment [9] was inactive.
Turning to `CCCCCCCCCCCc1ccccc1`, the Potency result in experiment [1], in experiment [2], in [4], in experiment [5], in experiment [6] and in experiment [7] was “inactive” throughout. Also, the Potency entry in [8] is “inactive”. The call in experiment [9] was inactive.
As to `CCOCC(O)COc1ccc(NC(=O)CC[S+](C)C)cc1` (configuration not stated), the Potency entry in [1], in experiment [2], in experiment [4], in experiment [10], in [5] and in experiment [6] was “inactive” each time. The Potency result in experiment [7] and in experiment [8] was “inactive” throughout. For the same molecule, the call in experiment [9] was inactive.
With `O=C(CS)Nc1ccccc1`, the Potency entry in experiment [1], in [2], in experiment [4], in experiment [5], in experiment [6] and in experiment [8] was “inactive” each time. In [10], the PLD induction is 0.942% [at 7.66 µM]. The outcome in experiment [9] was inactive.
Regarding `CC[N+](C)(CC)CCOC(=O)C(O)(c1ccccc1)C1CCCCC1` (configuration not stated), the Potency result in [1], in experiment [2], in [4], in experiment [10], in experiment [5] and in [6] was “inactive” each time. In addition, the Potency result in experiment [7] and in experiment [8] was “inactive” in each case. Also, in experiment [9], the outcome was inactive.

For the origin of these results see PubChem BioAssay (Tox21).
